# Measured values as given in PubChem BioAssay (NCI).
# Compounds without any hit were thinned out: in the full panel of roughly 83,000, 20% have a hit.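 Activity criterion: percent growth below 10, measured after cells in 96-well plates were exposed to a single compound concentration for 48 hours.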 Values without a mark were called inactive. The source made the active and inactive calls.
# Test system: HL-60(TB) leukemia
# Test: NCI-60 one-dose screen, 48 h (100 = growth as untreated, 0 = no growth, -100 = all killed)
# Settings: 10 µM unless noted
row,Compound,growth
1,O=C(Nc1ccc(Cl)cc1)Nc1ccc(Oc2nncc3ccccc23)cc1,3.65% (active)
2,C#CC#CC#CC#CC#CC#CC#CC#CC[C@@H]1OC[C@H](COC(=O)O[C@@H](C(=O)O[C@H]2C[C@@]3(O)[C@@H](OC(=O)c4ccccc4)[C@@H]4[C@]5(OC(C)=O)CO[C@@H]5C[C@H](O)[C@@]4(C)C(=O)[C@H](OC(C)=O)C(=C2C)C3(C)C)[C@@H](NC(=O)c2ccccc2)c2ccccc2)O1,6.04% (active)
3,COc1cc(N=Nc2cc(S(=O)(=O)O)cc3cc(S(=O)(=O)O)cc(O)c23)c(C)cc1N=Nc1c(S(=O)(=O)O)cc2cc(Nc3ccccc3)ccc2c1O,93.6%
4,Cc1ccc(-c2nc(SCC(=O)c3ccc(C#N)cc3)[nH]c(=O)c2C#N)cc1,94.2%
5,Cc1cc(N)c(S(=O)(=O)O)c(N)c1,98.9%
6,COc1ccc(NC(=O)Cc2nc3nc4sc(C)c(C)c4c(=O)n3[nH]2)cc1,109%
7,C=C1C(=O)O[C@H]2[C@H]1CC/C(CNC(=O)/C1=C/CC[C@@]3(C)O[C@H]3[C@H]3OC(=O)C(=C)[C@@H]3CC1)=C\CC[C@@]1(C)O[C@@H]21,57.4%
8,Cc1ccc(-c2c(Br)c(OC(=O)CO[C@@H]3C[C@H](C)CC[C@H]3C(C)C)c(-c3ccc(C)cc3C)c(Br)c2OC(=O)CO[C@H]2C[C@@H](C)CC[C@@H]2C(C)C)c(C)c1,101%
9,O=C(O)CCCn1c(SCc2c(Cl)cccc2Cl)nc2ccsc2c1=O,-4.86% (active)
10,C[C@H]1[C@H](C)CC[C@]2(C(=O)OCCOCCOCC[P+](c3ccccc3)(c3ccccc3)c3ccccc3)CC[C@]3(C)C(=CC[C@@H]4[C@@]5(C)CC[C@H](OC(=O)C(Cl)Cl)C(C)(C)[C@@H]5CC[C@]43C)[C@H]12,-48.3% (active)
